Among the data in PubChem BioAssay (NCI) are growth values, retold here.

Among the test systems are SK-MEL-2 melanoma; EKVX NSCLC; SN12C renal; UO-31 renal; TK-10 renal; ACHN renal; CAKI-1 renal; A498 renal; CCRF-CEM leukemia; MOLT-4 leukemia.
Common to all, as to assay: NCI-60 one-dose screen, 48 h (100 = growth as untreated, 0 = no growth, -100 = all killed)
What all share (details): 10 µM unless noted

The structures appear in SMILES notation. About 83,000 compounds went through this panel and 20% of them were active in at least one assay; those are over-represented in the sample as a whole.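 For each line, cells grew in 96-well plates with the test compound present at a single concentration for 48 hours.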 Unmarked numbers belong to inactive results. Active and inactive are the calls of the source. The calls were made as follows: active = growth percent below 10; inactive = the rest.

For the compound `COC(=O)[C@]12CC[C@@H](C)[C@H](C)[C@@H]1C1=CC[C@@H]3[C@@]4(C)C[C@@H](O)[C@H](O)[C@@](C)(CO)C4=CC[C@@]3(C)[C@]1(C)CC2`, the growth is -36.9% (active) in the experiment on SK-MEL-2 melanoma; -71.8% (active) in the experiment on EKVX NSCLC; -71.5% (active) with SN12C renal; -48.9% (active) in the experiment on UO-31 renal; -17.7% (active) in the experiment on TK-10 renal; -83.7% (active) in the experiment with ACHN renal. Besides, the growth was -10.2% (active) in the experiment on CAKI-1 renal, -94.7% (active) in the experiment with A498 renal, -33.6% (active) in the experiment on CCRF-CEM leukemia and -47.4% (active) in the experiment on MOLT-4 leukemia.
`N=c1ccc2nc3c(cc(N)c4ccccc43)oc-2c1`: the growth is -36.1% (active) in the experiment with SK-MEL-2 melanoma; -33.9% (active) with EKVX NSCLC; -95.2% (active) in the experiment with SN12C renal; -78.7% (active) with UO-31 renal; -29.7% (active) in the experiment with TK-10 renal; -94.4% (active) in the experiment on ACHN renal. Besides, the growth was -60% (active) in the experiment on CAKI-1 renal, -21.4% (active) in the experiment on A498 renal, -24.9% (active) in the experiment with CCRF-CEM leukemia and -44% (active) in the experiment with MOLT-4 leukemia.
Take `C=C(C)[C@@H]1CC[C@]2(C)[C@H](CC=C3[C@@H]4CC(C)(C)CC[C@]4(C=O)CC[C@]32C)[C@@]1(C)CCCN`: the growth in the experiment with SK-MEL-2 melanoma was 109%; with EKVX NSCLC it was 94.5%; in the experiment with SN12C renal, 66.7%; with UO-31 renal, 44.6%; in the experiment with TK-10 renal it was 81.4%; in the experiment with ACHN renal, 88.4%. Further, the growth is 61.1% in the experiment with CAKI-1 renal, 97% in the experiment with A498 renal, 52.9% in the experiment on CCRF-CEM leukemia and 35.5% in the experiment with MOLT-4 leukemia.
Consider `C=C(C)[C@@H]1CC[C@]2(/C=N/Nc3ccncc3)CC[C@]3(C)[C@H](CC[C@@H]4[C@@]5(C)CCCNC(C)(C)[C@@H]5CC[C@]43C)[C@@H]12`, for which the growth with SK-MEL-2 melanoma is 110%; in the experiment on EKVX NSCLC it was 99.5%; in the experiment with SN12C renal it was 85.2%; in the experiment on UO-31 renal, 85%; with TK-10 renal, 120%; with ACHN renal it was 100%. Moreover, the growth in the experiment with CAKI-1 renal was 74.7%; in the experiment with A498 renal, 83.8%; in the experiment with CCRF-CEM leukemia it was 67.1%; with MOLT-4 leukemia, 58%.
Consider `CCCCn1c(-c2ccc(O)cc2)cn2c3c(=O)[nH]c(=O)n(C)c3nc12`, for which the growth was 45.8% in the experiment with SK-MEL-2 melanoma; 85.9% with EKVX NSCLC; 78% in the experiment with SN12C renal; 70.2% with UO-31 renal; 86.7% with TK-10 renal; 92.6% in the experiment with ACHN renal. Moreover, the growth in the experiment on CAKI-1 renal was 86.6%; in the experiment with A498 renal it was 75.8%; in the experiment with CCRF-CEM leukemia, 80%; in the experiment with MOLT-4 leukemia it was 58.6%.
Turning to `COC(=O)[C@]12CC[C@@H](C(/C=C/c3cccnc3)=N/O)[C@@H]1[C@H]1CC[C@@H]3[C@@]4(C)CC(=C/c5cccnc5)/C(=N/O)C(C)(C)[C@@H]4CC[C@@]3(C)[C@]1(C)CC2`, the growth in the experiment with SK-MEL-2 melanoma is 46%; in the experiment on EKVX NSCLC it was 26%; in the experiment with SN12C renal it was 44.5%; in the experiment with UO-31 renal, 19.5%; in the experiment with TK-10 renal it was 67.9%; with ACHN renal, 42.9%. Further, the growth with CAKI-1 renal was 23.7%; in the experiment on A498 renal, 92.5%; in the experiment with CCRF-CEM leukemia, 16.6%; in the experiment on MOLT-4 leukemia, 2.12% (active).
Consider `CC(C)(C)c1ccc(OCCCCCCCN2CCNCC2)cc1`, for which the growth is 103% in the experiment with SK-MEL-2 melanoma; 70% with EKVX NSCLC; 58.8% in the experiment on SN12C renal; 33.3% in the experiment with UO-31 renal; 105% in the experiment with TK-10 renal; 13.6% with ACHN renal. The growth in the experiment on CAKI-1 renal was 44.8%; in the experiment with A498 renal it was 79.9%; in the experiment with CCRF-CEM leukemia, 17.8%; in the experiment with MOLT-4 leukemia it was 0.604% (active).
Take `COc1cc2c(cc1-c1c(C)noc1C)ncc1nc(C3CC3)n([C@H](C)COC(F)F)c12`: the growth was 74.1% in the experiment on SK-MEL-2 melanoma; 56.9% in the experiment with EKVX NSCLC; 71.4% with SN12C renal; 21.6% with UO-31 renal; 26.5% in the experiment on TK-10 renal; 40.6% with ACHN renal. The growth in the experiment with CAKI-1 renal is 34.1%; in the experiment with A498 renal it was 0.499% (active); in the experiment on CCRF-CEM leukemia, 52%; with MOLT-4 leukemia it was 42.2%.
For the compound `O=C(/C=C/c1cccc(O)c1)c1ccccc1O`, the growth in the experiment on SK-MEL-2 melanoma was 84.1%; in the experiment with EKVX NSCLC, 86.9%; in the experiment with SN12C renal, 83.7%; with UO-31 renal it was 73.9%; with TK-10 renal, 121%; in the experiment with ACHN renal, 86.9%. The growth in the experiment on CAKI-1 renal was 50.4%; with A498 renal it was 106%; with CCRF-CEM leukemia it was 47.1%; in the experiment on MOLT-4 leukemia, 66.9%.
Turning to `COc1cc2ncnc(Nc3ccc(OCc4cccc(F)c4)c(Cl)c3)c2cc1NC(=O)C1CCCC1`, the growth in the experiment on SK-MEL-2 melanoma was 86.2%; with EKVX NSCLC, 37.6%; in the experiment with SN12C renal, 85.2%; with UO-31 renal, 30.5%; with TK-10 renal, 18.4%; with ACHN renal, 47.6%. Besides, the growth in the experiment on CAKI-1 renal is 55.9%; in the experiment on A498 renal it was 20.8%; in the experiment with CCRF-CEM leukemia it was 92.6%; in the experiment on MOLT-4 leukemia, 84%.
In the case of `CCc1cccc(CC)c1NC(=O)c1sc2nc3c(cc2c1N)CCCC3`, the growth in the experiment on SK-MEL-2 melanoma is 56.3%; with EKVX NSCLC, 88.9%; with SN12C renal, 83.5%; in the experiment on UO-31 renal, 57.7%; with TK-10 renal, 90.5%; with ACHN renal, 71.8%. Besides, the growth with CAKI-1 renal was 64.6%; in the experiment with A498 renal, 40.2%; in the experiment with CCRF-CEM leukemia, 60.7%; with MOLT-4 leukemia it was 61.9%.
As to `COc1cc(-c2cc3ncccc3c3[nH]c(=O)c4cccnc4c23)cc(OC)c1OC`, the growth was 44.6% in the experiment with SK-MEL-2 melanoma; 33.2% with EKVX NSCLC; 42.7% in the experiment with SN12C renal; 36.2% in the experiment on UO-31 renal; 52.2% with TK-10 renal; 46.7% with ACHN renal. Further, the growth with CAKI-1 renal is 28.4%; in the experiment on A498 renal, -18.1% (active); in the experiment on CCRF-CEM leukemia, 13.1%; in the experiment with MOLT-4 leukemia it was 31.6%.
On to `N#CCCCCCn1c2ccccc2c2c3[nH]c(=O)[nH]c(=O)c3c3c4ccccc4n(CCCCCC#N)c3c21`, for which the growth in the experiment with SK-MEL-2 melanoma is 78.5%; in the experiment with EKVX NSCLC, 80.7%; in the experiment on SN12C renal it was 26.2%; with UO-31 renal, 61.1%; with TK-10 renal, 65.6%; with ACHN renal, 54%. The growth in the experiment on CAKI-1 renal is 93.2%; in the experiment on A498 renal it was 54.5%; in the experiment with CCRF-CEM leukemia, 74.5%; in the experiment on MOLT-4 leukemia, 69.5%.
